Measured values published in PubChem BioAssay AID602296 (Broad Institute, 2012).
In all, about 2,000 compounds went through this assay and about 190 (9.5%) were called active. About 14% were inconclusive and are not listed. The list is a sample of the results. Unmarked numbers belong to inactive results.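 Rule for the calls: active = fitted activation curve crossing 40% at a concentration no higher than the sample's top valid tested dose; inconclusive = flat fitted curve at 30% to 70% activation, or poor curve fit; inactive = signal decrease, flat curve within 30%, or the rest.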

experiment: sustained heat shock response element induction – cell-based, mouse, luciferase, cherry-pick, dose, confirmation (AID 602296); settings: NIH3T3-HGL HSF-1 response element luciferase, 48 h; series mostly up to 26 µM; activation: at the top concentration;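 note: test compounds applied by themselves with no MG132 co-treatment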

Row | Structure (SMILES) | activation
1 | O=C(NC1CCCN(Cc2ccccc2F)C1)c1cccs1 (stereo unspecified) | -6.74%
2 | O=C(O)c1cc([N+](=O)[O-])c(NCCC2=CCCCC2)c([N+](=O)[O-])c1 | -5.64%
3 | O=C(Nc1cccc(Cl)c1)C1CCCN(S(=O)(=O)c2ccc(F)cc2)C1 (stereo unspecified) | -0.929%
4 | COC(=O)Nc1ccc(S(=O)(=O)Nc2cccc3ccccc23)cc1 | -34.8%
5 | O=C(CCn1c(=O)oc2ccccc21)Nc1ccccc1 | 5.77%
6 | CC1(C)Cc2nc(NCCN3CCOCC3)c(C#N)cc2CO1 | -12.8%
7 | CC(=O)C1=C(O)C(=O)N(c2nccs2)C1c1ccccc1 (stereo unspecified) | -6.69%
8 | Cc1[nH]nc(-c2ccc(O)c(C)c2O)c1-c1cnn(-c2ccccc2)c1 | -13.3%
9 | CCOC(=O)C1=C(C)Nc2ncnn2C1c1ccc2c(c1)OCO2 (stereo unspecified) | -2.17%
10 | COCCCNC(=O)c1c[nH]c2ccc(S(=O)(=O)N3CCc4ccccc43)cc2c1=O | -7.37%
11 | NS(=O)(=O)c1ccc(CCNC(=O)c2ccc([N+](=O)[O-])s2)cc1 | -4.33%
12 | CC(=O)Cc1cc(O)c2ccccc2c1OC(=O)c1ccccc1 | 9.89%
13 | O=C1CC(NNc2ccccc2)C(=O)N1c1ccccc1 (stereo unspecified) | -54.7%
14 | CCOC(=O)c1c(NC(=O)c2nn(CC)cc2Br)c(C#N)nn1-c1ccccc1 | -52.7%
15 | Cc1cc(NC(=O)c2cc(C)on2)n(-c2ccccc2)n1 | -10.5%
16 | Cc1oc2ccc(NS(=O)(=O)c3ccc(C(C)(C)C)cc3)cc2c1C(=O)Nc1ccccc1 | -31.3%
17 | CCCc1[nH]nc2c1C(c1cc(OC)ccc1F)C(C#N)=C(N)O2 (stereo unspecified) | -18.2%
18 | O=C(CN1C(=O)NC(Cc2c[nH]c3ccccc23)C1=O)Nc1cccc(S(=O)(=O)N2CCOCC2)c1 (stereo unspecified) | -5.34%
19 | CCOC(=O)C(C)(C)N(Cc1ccc(C)cc1)S(=O)(=O)c1ccc(Cl)c([N+](=O)[O-])c1 | -87.3%
20 | Oc1ccc(-c2cnc(-c3ccc(O)cc3)nc2)cc1 | -63.3%
21 | Cc1cccc2cc(CN(Cc3ccco3)C(c3nnnn3CCc3ccccc3)C(C)C)c(=O)[nH]c12 (stereo unspecified) | -36.5%
22 | COCCNC(=O)c1cccc(OC2CCN(Cc3ccc(Cl)c(F)c3)CC2)c1 | -23.6%

Row | Structure (SMILES) | activation
23 | CCCCOCCCN1CC(=O)N2[C@@H](Cc3c([nH]c4ccccc34)C2(C)C)C1=O | -3.37%
24 | Cc1ccc(-c2cc(C(F)(F)F)c(C#N)c(SCC(=O)O)n2)cc1 | -15.1%
25 | CCOC(=O)C1=C(c2ccccc2)NC(=O)NC1c1cc(Br)c(O)c(OC)c1 (stereo unspecified) | -26.7% [at 12 µM]
26 | CCCn1nc([N+](=O)[O-])c(C(C#N)c2nc3ccccc3o2)c(Cl)c1=O (stereo unspecified) | -72.7%
27 | O=C(COC(=O)c1ccc(S(=O)(=O)NCc2ccco2)cc1)Nc1ccccc1OC(F)F | 7.76%
28 | Cc1cc(C)nc(Sc2nc(Cl)nc(N(c3ccccc3)c3ccccc3)n2)n1 | -20.4%
29 | COc1cc(-c2nc(-c3ccc4c(c3)-c3ccccc3S4(=O)=O)c(-c3ccccc3)[nH]2)cc(OC)c1O | -40.3%
30 | CCC(=O)Nc1c(S(=O)(=O)c2ccccc2)c2nc3ccccc3nc2n1C(C)c1ccccc1 (stereo unspecified) | -20.5%
31 | CCOc1cc(/C=C2/C(=O)ON=C2C)ccc1OCc1ccc(F)cc1 | 44.8%
32 | O=C(CSc1ncn[nH]1)c1cccc([N+](=O)[O-])c1 | -0.937%
33 | COc1cc(-c2nnc3sc(Cc4ccc(Cl)cc4)nn23)cc(OC)c1OC | -27.6%
34 | O=C(CN(C(=O)c1csnn1)c1ccc(F)c(Cl)c1)NCc1ccc(F)cc1 | -5.21%
35 | CC(C)(C)Cc1nc2ccccc2n1CCc1ccccc1 | -18.4%
36 | COC(=O)c1ccc(CSc2nc3ccccc3c(=O)n2CC(C)C)o1 | 11%
37 | CC(c1ccc(F)cc1)n1c(Cn2ncc3ccccc3c2=O)n[nH]c1=S (stereo unspecified) | 12.2%
38 | OC(CNCc1ccco1)Cn1c2ccc(Br)cc2c2cc(Br)ccc21 (stereo unspecified) | 3.97%
39 | COc1ccccc1N1CCN(C(=O)c2ccc3c(=O)n(Cc4ccco4)c(=S)[nH]c3c2)CC1 | 4.32%
40 | CCCCNC(=S)N(Cc1ccco1)Cc1cc2cc3c(cc2[nH]c1=O)OCCO3 | -47%
41 | O=C1N/C(=C\c2ccc(O)cc2)C(O)=C1C=NCc1ccccc1 | -52%
42 | Cc1cccc(C(C#N)c2ccc(Cl)nn2)c1 (stereo unspecified) | 5.31%
43 | COc1ccc2[nH]c(C)c(CCNc3ccc(C(F)(F)F)cc3[N+](=O)[O-])c2c1 | -55.4%
44 | O=S(=O)(c1ccccc1)c1ncc(C(F)(F)F)cc1Cl | -104%

Row | Structure (SMILES) | activation
45 | O=C(CCCn1c(=S)[nH]c2ccc(Br)cc2c1=O)NCC1CCCO1 (stereo unspecified) | 2.17%
46 | COc1ccc(C(=O)N(C)CC(O)c2ccccc2)cc1OC1CCN(C(C)=O)CC1 (stereo unspecified) | -5.01%
47 | O=C1c2ccccc2-c2onc3ccc(N4CCCC4)c1c23 | 26.1%
48 | COC(=O)Cc1ccc(NC(=O)c2ccc(C)c(C)c2)cc1 | -71.3%
49 | CCOC(=O)c1c(S(=O)(=O)NCC2CCN(CCc3cccs3)CC2)c(C)n(C)c1C | 5.71%
50 | Cc1nn(C)c(Oc2ccccc2)c1CCNS(=O)(=O)c1ccc(Cl)cc1 | -52.3%
51 | CN1C(=O)C2(c3ccccc31)N(C)CC(c1ccccn1)C21SC(=S)N(Cc2ccco2)C1=O (stereo unspecified) | -66.3%
52 | COC(=O)C1=C(C)NC(=S)NC1c1ccc(-c2cccc(Cl)c2)o1 (stereo unspecified) | -17.3%
53 | Cc1ccc(C(c2c(C)nn(-c3ccccc3)c2N)c2c(C)nn(-c3ccccc3)c2N)cc1 | -5.45%
54 | COc1cc(CNC2CCCC2)cc(OC)c1 | 2.54%
55 | CCn1c(SCC(=O)N2CCOCC2)nc2oc3c(Cl)cc(Cl)cc3c(=O)c2c1=O | 7.32%
56 | CC(=O)c1ccc(NC(=O)CCCN2C(=O)/C(=C/C(C)=C/c3ccccc3)SC2=S)cc1 | -9.9%
57 | Cc1noc(C)c1COC(=O)c1ccccc1Oc1ccccc1 | -13.4%
58 | CCc1nnc(NC(=O)C(NC(=O)c2ccccc2Cl)C(C)C)s1 (stereo unspecified) | -4.42%
59 | COC(=O)c1sccc1NC(=O)Nc1cccc(F)c1 | -0.711%
60 | Cc1cc(SCC(=O)N/N=C/c2ccc(O)c(O)c2)c(C)cc1Br | -70.1%
61 | Cn1c(SCc2cccc(C(F)(F)F)c2)nnc1-c1ccco1 | 6.26%
62 | Clc1ccc(CSc2nnc(-c3sccc3-n3cccc3)o2)cc1 | -42.5%
63 | Fc1ccc(Sc2ccccc2CNC2=NCCN2)cc1 | -23.8%
64 | O=S(=O)(c1ccc(Cl)c(NC(=S)N/N=C/c2ccc(O)cc2)c1)N1CCOCC1 | -6.39%
65 | O=c1c(Cl)cc(Cl)nn1-c1ccccc1 | -99.9%
66 | CCc1cc2c(SCC#N)ncnc2s1 | 11.3%
